Source: PubChem
Only some compounds are listed: those with a hit (about 7% of all), similar ones and a draw of the others.
ATXN viability: reduces viability in counter-screen for ATXN expression inhibitors | S2 cells (HEK-293 line with an ATXN2-luciferase reporter) viability, CellTiter-Fluor protease fluorescence, 24 h | Potency, µM (titrated, usually from 56.7 µM), most hits filed as cytotoxic | 400,000 tested, 0.49% active | AID 651635; also: potency is read from the fitted curve at half-maximal effect; nearly all actives have a fitted effect of over 40% in size
IL-1B inflam inh: inhibitors of inflammasome signaling (IL-1 beta secretion); THP-1 LPS/ATP IL-1B secretion, AlphaLISA, 16 h; stronger effect = lower value; activity change, % at 57.5 µM; 360,000 tested, 4.7% active; in the data active = activity change below about -50%; inconclusive = mostly about -30% to -49%; also: % is scaled to controls: 0 for no effect and ±100 for the full control effect
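Secreted IL-1B measured by AlphaLISA bead assay after 16 h compound exposure of THP-1 cells; compounds (final up to 57.5 uM) added 1 h before LPS (250 ng/mL) and ATP (1.25 mM) stimulation; lower signal means less secretion.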
DRD3 agonist: agonists of human D3 dopamine receptor. P35462. max activation, %. D3R DiscoveRx beta-arrestin cells, luminescence, 90 min. 410,000 tested, 0.58% active; in the data active = max activation above about 30%; also: 0% is about no effect
Target sequence (P35462 whole entry, looked up): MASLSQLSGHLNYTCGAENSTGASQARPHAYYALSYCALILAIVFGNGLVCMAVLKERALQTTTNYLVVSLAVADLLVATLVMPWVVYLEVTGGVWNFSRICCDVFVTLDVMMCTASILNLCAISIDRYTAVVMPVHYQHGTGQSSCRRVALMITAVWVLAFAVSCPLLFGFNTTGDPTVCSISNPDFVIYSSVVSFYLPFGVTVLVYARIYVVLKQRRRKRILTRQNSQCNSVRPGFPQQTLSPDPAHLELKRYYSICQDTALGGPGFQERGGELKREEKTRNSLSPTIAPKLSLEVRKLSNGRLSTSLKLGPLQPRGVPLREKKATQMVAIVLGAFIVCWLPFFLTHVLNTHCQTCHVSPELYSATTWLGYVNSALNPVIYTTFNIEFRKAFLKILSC
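Agonist-mode cell screen: cells plated at 1500/well and incubated overnight at 37 °C, then exposed to library compounds for 90 min at 37 °C. Detection reagent was added for 30–60 min at room temperature, and luminescence was read.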
D3 antag: antagonists of human D3 dopamine receptor. 360,000 tested, 2.5% active. P35462. max response, negative = inhibition, %. AID 652054. D3R cells, DiscoveRx beta-arrestin luminescence, antagonist mode; stronger effect = lower value; in the data active = max response below about -50%; inconclusive = no clear call, values can overlap the other calls; also: % is scaled to controls: 0 for no effect and ±100 for the full control effect
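Cells expressing the human receptor were seeded at 1500 cells/well, incubated overnight at 37 degrees C in 5% CO2, then exposed to library compounds with dopamine controls for 90 minutes at 37 degrees C before luminescent detection.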
ATXN2 expr inh: reduces ATXN2 reporter expression in HEK-293 cells | HEK-293 ATXN2-luciferase reporter, luminescence, 24 h | Potency, µM (titrated, usually from 57 µM), without a hit: at the highest dose activity change, negative = inhibition, actives largely listed as inhibitors | 360,000 tested, 0.72% active | AID 1745845; also: potency is read from the fitted curve at half-maximal effect; % is scaled to controls: 0 for no effect and ±100 for the full control effect; nearly all actives have a fitted effect of over 55% in size
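qHTS (up to 57 uM final) was run with 24 h compound exposure of reporter cells at 37 °C. Each well was multiplexed: SteadyGlo luminescence measured ATXN2-luciferase expression after a fluorogenic Gly-Phe-AFC viability readout (25 uM final).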
Integrin act MD: integrin-mediated muscular dystrophy alleviation activation. AID 624291. alpha7betagal myoblasts, beta-gal FDG fluorescence, 48 h. 350,000 tested, 0.064% active. Potency, µM (highest dose often 38.3 µM), without a hit: top-dose activation, usual class: activators;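 also: potency is read from the fitted curve at half-maximal effect; 100% = response of the positive control SU9516; nearly all actives have a fitted effect of over 60% in size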
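Alpha7betagal+/- myoblasts (passage 13) were plated 16-24 hr, then exposed to compounds (1:260 dilution of DMSO stock) for 48 hours at 37C. After MPER lysis, β-galactosidase reporter activity was read as FDG fluorescence (ex 480/em 540) after 30 minutes.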
* = called active by the depositor; i = inactive; ? = inconclusive; . = no result given; [ ] = dose if it differs, or a comment. Unless noted, calls follow the shape of the dose curve; as a rule, active = well fitted curve in the direction sought with a large enough effect; inconclusive = small, poorly fitted or top-dose-only effect, or another doubt; inactive = no such curve, though single readings can be large; an effect the other way counts as inactive or inconclusive.

SMILES	ATXN viability	IL-1B inflam inh	DRD3 agonist	D3 antag	ATXN2 expr inh	Integrin act MD
O=[N+]([O-])c1cc(C(F)(F)F)ccc1NC1CCN(Cc2ccccc2)C1 (centres undefined)	i	?	-28	-74*	-29%	-50%
CCOC(=O)[C@H]1[C@H]2COc3cc(OC)ccc3[C@@H]2N2C(=O)CN(CC3CCCO3)C(=O)[C@@]12C (some centres undefined)	i	-7	-8	-17	-7%	4%
COc1ccc(/C=N/Nc2nc(-c3ccc(Cl)cc3)cc(C(F)(F)F)n2)c(OC)c1	i	9	2	10	-2%	-7%
CCOC(=O)C1(Cc2cccc(F)c2)CCN(Cc2cnn(CC)c2)CC1	i	-5	-8	?	-16%	-29%
O=C(O)c1[nH]c2ccc(Cl)cc2c1CCN1C(=O)c2ccccc2C1=O	i	53	5	3	.	16%
Cc1cc(C)cc(NC(=O)CSc2nc3ccccc3nc2N2CCCCC2)c1	i	21	-5	14	-8%	1%
Cc1cc(NCc2ccco2)nc2cc(O)ccc12	i	1	-9	-12	-5%	?
NC(COCc1ccccc1)c1csc(Nc2ccc(C(=O)c3ccccc3)cc2)n1 (centres undefined)	?	-66*	6	29	?	.
CC(C(=O)OCC(=O)c1ccc([N+](=O)[O-])cc1)N1C(=O)C2C3C=CC(C3)C2C1=O (centres undefined)	i	-56*	-9	-3	-7%	3%
COC(=O)CSc1nnc(-c2ccc3c(c2)OCO3)n1C	i	-7	-3	-69*	-2%	10%
COc1ccccc1C(=O)NNC1=NS(=O)(=O)c2ccccc21	i	4	-5	-11	-7%	26%
Clc1ccc(/C=N/NC2=Nc3cccc4cccc2c34)cc1	?	12	5	7	-8%	-25%
Cc1ccc(OCCCCNC2CCCCC2)c(C)c1	i	-63*	-16	-79*	?	-61%
COc1cc2ccccc2cc1C(=O)OCC(=O)N1CCOCC1	i	-14	-2	38	0%	3%
CC(=O)c1c(C)oc2c1C(=O)c1ccccc1C2=O	?	35	-17	-17	?	0%
Nc1nc(N)c(N=Nc2ccc(S(N)(=O)=O)cc2)c(=O)[nH]1	?	5	-6	-55*	.	8%
Cc1ccc(N(CC(=O)N/N=C/c2cccnc2)S(=O)(=O)c2ccccc2)cc1	i	-7	-3	-6	.	0%
C=CCOC(=O)C1=C[C@@H](c2cn(C(C)=O)c3ccccc23)C[C@@H](OCc2ccc(CO)cc2)O1	?	13	2	31	0%	37%
N#C/C(=C\c1ccc(OCc2ccc(C(=O)O)cc2)cc1)C(=O)N1CCOCC1	i	2	12	16	8.9µM*	0%
Cc1ccc(CCNC(=O)c2cc3c(s2)-c2c(C)cccc2OC3)cc1	i	.	-3	.	11%	.
Cn1cccc1CC(=O)N/N=C/c1cc([N+](=O)[O-])ccc1Cl	i	9	-3	7	-23%[11.3 µM]	-10%
CC[C@@]1(c2cccc(C)c2)C(=O)N(C(=O)OC)N1C(=O)OC	i	-88*	10	-5	2%	21%
CCN1CCN(c2nc(N)c([N+](=O)[O-])c(Nc3ccc(C)cc3)n2)CC1	i	-62*	-35	?	-14%	10%
C[C@@H]1CN([C@H](C)CO)C(=O)CCCn2nncc2CO[C@H]1CN(C)S(=O)(=O)c1ccc2ccccc2c1	i	-4	-8	-4	-9%	10%
NSc1nc(N)c2nc(-c3ccccc3)c(-c3ccccc3)nc2n1	.	-51*	-4	?	?	1%
SMILES	ATXN viability	IL-1B inflam inh	DRD3 agonist	D3 antag	ATXN2 expr inh	Integrin act MD
CCOCCCn1c(SCC(=O)N(C)C2CCS(=O)(=O)C2)nc2ccccc2c1=O (centres undefined)	?	-16	7	3	-1%	18%
CCOc1ccc(C2=C(C(C)=O)Sc3nnc(C)n3N2C(C)=O)cc1	.	.	-11	.	.	.
CCC(Sc1nc2c(c(=O)[nH]1)CCC2)C(=O)Nc1cccc(OC)c1 (centres undefined)	i	17	-3	-12	4%	-18%[7.66 µM]
COc1cccc(NC(=O)CN(C)C(=O)/C=C/c2ccc3ccccc3n2)c1	i	-77*	-16	-13	4%	-25%
O=C1C2C(C(=O)N1/N=C/c1cc(Br)cc([N+](=O)[O-])c1O)C1C=CC2C12CC2 (centres undefined)	i	?	-30	-70*	1%	7%
CCOC(=O)c1sc(=S)n(-c2ccccc2Cl)c1SC	i	-67*	5	-25	-24%	1%
Cc1cc(CC(=O)O)n(C)c1C(=O)c1ccc(Cl)cc1	i	7	-18	11	1%	.
O=C(OCc1ccccc1)C1CCCN1C(=O)c1ccccc1[N+](=O)[O-] (centres undefined)	i	-63*	7	15	1%	-9%
OC(COC(c1ccc(Cl)cc1)c1ccc(Cl)cc1)CN1CCCC1 (centres undefined)	i	-51*	-5	?	?	-44%
COc1cc(NC(=O)c2ccccc2Cl)ccc1NC(=O)c1cccs1	i	?	-11	-19	27%	-88%
CCN1CCN(Cc2ccc(NC(=O)c3cc(NC(=O)C4=NN(c5ccccc5)C(=O)C4)cc(OC)c3)cc2C(F)(F)F)CC1	i	-3	-1	3	-4%	15%
COc1ccc(C(CC(=O)c2ccccc2)CC(=O)c2ccccc2)cc1	i	-22	-1	6	-7%	-2%
CCCS(=O)(=O)N1CCN(C(=O)COc2ccccc2)CC1	i	-4	34*	-20	5%	15%
CC1(C)CC(N2CCCCC2)=CC(=[N+]2CCCCC2)C1	?	-70*	1	0	?	?
COC(=O)c1ccccc1NC(=O)Nc1cc(C)ccn1	i	-5	-1	4	.	-22%
C[C@H](NC(=O)COc1ccccc1)C(=O)OCC(=O)c1cc2ccccc2o1	i	9	-13	-2	9%	-34%
Fc1cc(F)nc(NCc2ccccc2)n1	i	14	37*	12	7%	-10%
CC(Oc1ccc(Cl)cc1Cl)c1ccnc(N)n1 (centres undefined)	i	-56*	4	3	?	2%
CCCCN1C(=O)c2ccc(C(=O)OCC(=O)NCCc3ccc(S(N)(=O)=O)cc3)cc2C1=O	i	14	4	14	-9%	24%
COc1ccccc1CCNC(=O)C(=O)Nc1cc2c3c(c1)C(C)C(=O)N3CCC2 (centres undefined)	i	19	-1	16	6%	-8%
